The nature of experiment [1]: Nuclear factor erythroid 2-related factor 2/antioxidant responsive element (Nrf2/ARE) small molecule agonists: qHTS cell viability counter screen in human keratinocytes (AID 1919968; active = well fitted curve in the direction sought with a large enough effect in the repeat runs; an effect the other way counts as inactive or inconclusive; note: nearly all actives have a fitted effect of over 55% in size). The essentials:
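HaCaT ARE reporter line, 1,500 cells/well; 5 h settle, 37 C/5% CO2; cpd in DMSO pinned; 23 h exposure; CellTiter-Fluor, 1 h; fluorescence.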

Experiment [2] in a line: Nuclear factor erythroid 2-related factor 2/antioxidant responsive element (Nrf2/ARE) small molecule agonists: luciferase reporter gene qHTS assay in human keratinocytes (AID 1919969). Note: nearly all actives have a fitted effect of over 35% in size. Note: potency is the fitted concentration of half-maximal effect. A general note: Reporter assays use an easily measured gene product as a stand-in for the process of interest.
For experiment [3], the target named is Gonadotropin-releasing hormone receptor (Homo sapiens) (UniProt P30968). Put plainly: Human gonadotropin-releasing hormone receptor (GnRHR) small molecule agonists, calcium flux assay in GnRHR-HEK293 cells (AID 1920063). Note: nearly all actives have a fitted effect of over 35% in size. The essentials: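 GnRHR-HEK293, 1500 cells/well, 18 h 37 C/5% CO2; Ca dye 1 h 37 C; cpd pinned (DMSO), agonist mode; kinetic FL 480/540, 3 min, 1 s reads; 15 conc, n=3.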
Gonadotropin-releasing hormone receptor (Homo sapiens), sequence (P30968 whole entry, looked up): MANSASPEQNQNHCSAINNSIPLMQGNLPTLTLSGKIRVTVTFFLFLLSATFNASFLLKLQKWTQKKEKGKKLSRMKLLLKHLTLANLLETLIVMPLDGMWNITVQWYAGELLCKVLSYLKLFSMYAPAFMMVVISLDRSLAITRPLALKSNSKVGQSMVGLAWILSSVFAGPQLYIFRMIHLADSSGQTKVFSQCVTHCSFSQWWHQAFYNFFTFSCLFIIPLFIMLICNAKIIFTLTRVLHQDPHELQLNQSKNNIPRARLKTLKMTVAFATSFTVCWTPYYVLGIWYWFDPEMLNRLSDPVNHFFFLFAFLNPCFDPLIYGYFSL

Experiment [4] deals with KiSS-1 receptor (Homo sapiens) (UniProt Q969F8). Briefly: Human kisspeptin (KISS1R) small molecule agonists, calcium flux assay in KISS1R-HEK293 cells (AID 1920064; active = well fitted curve in the direction sought with a large enough effect in the repeat runs; an effect the other way counts as inactive or inconclusive). The essentials:
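Stable human KISS1R HEK293 line; 18 h plating, 37 C/5% CO2; calcium dye 1 h 37 C; compound pin transfer; kinetic fluorescence Ex/Em 480/540, 3 min.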

Experiment [5] is described as follows: G protein-coupled receptor (GPCR) small molecule agonists, calcium flux assay: HEK293 wild type cell line counter screen (AID 1920065). The essentials: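 Kinetic fluorescence at Ex/Em 480/540, recorded every second over 3 min, served as the read-out after compound addition. Each compound was tested at 15 concentrations in triplicate on cells pre-loaded with calcium dye for 1 h.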

The nature of experiment [6]: p53 small molecule agonists, cell-based qHTS assay with human liver microsomes (AID 1963577). The essentials: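 Fluorescence of the beta-lactamase reporter in p53RE-bla cells, detected with LiveBLAzer substrate (2 h, room temperature, dark), served as the read-out after 16 h compound exposure at 37 C with human liver microsomes and NADPH, each 0.5 mg/mL final.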
(In general: In qHTS, concentration-response curves come from the screen itself.)

Experiment [7] can be described thus: p53 small molecule agonists, cell-based qHTS assay with rat liver microsomes (AID 1963578). The essentials: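 Cells carrying a p53 response element–beta-lactamase reporter were plated and rested 5 h, then dosed with compound in DMSO plus rat liver microsomes and NADPH, each at 0.5 mg/mL final. After 16 h at 37 C, LiveBLAzer substrate was added for 2 h.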
Experiment [8] can be described thus: p53 small molecule agonists, cell-based qHTS assay with human liver microsomes: qHTS cell viability counter screen (AID 1963579). Note: nearly all actives have a fitted effect of over 45% in size. The essentials:
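Cytotoxicity counter screen: p53RE-bla, 4,000 cells/well; 5 h settle, 37 C/5% CO2; cpd + HLM 0.5 mg/mL + NADPH 0.5 mg/mL (final); 16 h, 37 C; CellTiter-Glo, 30 min RT, luminescence.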

Experiment [9] in a line: p53 small molecule agonists, cell-based qHTS assay with rat liver microsomes: qHTS cell viability counter screen (AID 1963580). Note: nearly all actives have a fitted effect of over 45% in size. The essentials:
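HCT-116 p53RE-bla, 4,000 cells/well, 5 h pre-incubation; cpd + rat liver microsomes 0.5 mg/mL + NADPH 0.5 mg/mL (final); 16 h, 37 C; CellTiter-Glo, 30 min RT; luminescence.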

Experiment [10] in a line: p53 small molecule agonists, cell-based qHTS assay: qHTS cell viability counter screen (AID 1963581). Note: nearly all actives have a fitted effect of over 45% in size. The essentials: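 HCT-116 p53RE-bla cells, 4,000/well, plated 5 h before compound pin transfer; 16 h at 37 C; bla substrate 2 h RT; then CellTiter-Glo, 30 min RT, luminescence.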
Experiment [11] can be described thus: p53 small molecule agonists, cell-based qHTS assay (AID 1963582; active = well fitted activation curve with a large enough effect in the signal ratio in the repeat runs, not every such curve was filed as active; the % refers to the signal ratio). The essentials:
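Reporter line: p53RE-bla. Pre-incubation 5 h, 37 C, 5% CO2; compound (DMSO, pin tool) 16 h, 37 C; B/G FRET substrate 2 h RT; fluorescence intensity read.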

Experiment [12] concerns the target 5-hydroxytryptamine receptor 2A (Homo sapiens) (UniProt P28223). Put plainly: 5-hydroxytryptamine receptor 2A (HTR2A) small molecule agonists, cell-based qHTS assay (AID 1963587). Note: nearly all actives have a fitted effect of over 30% in size. Note: potency is the fitted concentration of half-maximal effect. The essentials: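 Kinetic calcium-flux fluorescence (2 min, 1 sec intervals) after compound addition in agonist mode. HTR2A-CHO cells were cultured 18 h, then dye-loaded 1 h at 37 C.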

The target in experiment [13] is Muscarinic acetylcholine receptor M1 (Homo sapiens) (UniProt P11229). Briefly: Cholinergic receptor muscarinic 1 (CHRM1) small molecule antagonists, cell-based qHTS assay (AID 1963588). Note: nearly all actives have a fitted effect of over 40% in size. The essentials: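 CHRM1-CHO calcium-flux assay, antagonist mode. Cells were seeded 18 h, dye-loaded 1 h at 37 C and given compound for 5 min at RT, then acetylcholine was added at 50nM. FDSS fluorescence was read 3 min; 15 concentrations, three runs.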
Muscarinic acetylcholine receptor M1 (Homo sapiens), sequence (P11229 whole entry, looked up): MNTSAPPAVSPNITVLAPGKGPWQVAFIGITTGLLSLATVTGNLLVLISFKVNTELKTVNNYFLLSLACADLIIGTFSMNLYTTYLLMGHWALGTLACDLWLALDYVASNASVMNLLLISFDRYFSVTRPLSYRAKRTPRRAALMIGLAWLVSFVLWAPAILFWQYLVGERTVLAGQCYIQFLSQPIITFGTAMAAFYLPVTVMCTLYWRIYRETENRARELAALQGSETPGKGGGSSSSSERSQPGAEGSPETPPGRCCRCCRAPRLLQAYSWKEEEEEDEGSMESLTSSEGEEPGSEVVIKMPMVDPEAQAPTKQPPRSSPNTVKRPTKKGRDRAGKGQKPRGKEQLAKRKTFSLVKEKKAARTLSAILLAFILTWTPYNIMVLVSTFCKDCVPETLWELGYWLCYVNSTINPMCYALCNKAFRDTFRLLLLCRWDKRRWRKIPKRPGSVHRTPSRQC

A short description of experiment [14]: cAMP Responsive Elements (CRE) small molecule agonists, cell-based qHTS assay (AID 1963590). The essentials:
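HEK 293T CRE-bla, 2,000 cells/well, 18 h preincubation 37 C/5% CO2; cpds (DMSO) pinned, 3 h; LiveBLAzer B/G FRET substrate, 2 h RT.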

Experiment [15] can be described thus: cAMP Responsive Elements (CRE) small molecule antagonists, cell-based qHTS assay (AID 1963591; active = well fitted inhibition curve with a large enough effect in the signal ratio in the repeat runs, not every such curve was filed as active; the % refers to the signal ratio). The essentials: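 Beta-lactamase reporter read by FRET substrate (LiveBLAzer B/G) after 2 h at room temperature. CRE-bla HEK293T cells had received compound plus 0.25 uM (final) NKH477 for 3 h at 37 °C.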
Experiment [16] has as its target Beta-2 adrenergic receptor (Homo sapiens) (UniProt P07550). Briefly: Adrenergic beta2 receptor (ADRB2) small molecule antagonists, cell-based qHTS assay (AID 1963592). Note: series mostly up to about 92 µM; nearly all actives have a fitted effect of over 50% in size. The essentials: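 Cells (CHO, stable ADRB2 overexpression) incubated 18-20hr at 37C; compounds added from DMSO; agonist mix (1nM isoproterenol, 100uM IBMX, 25uM Ro-20-1724) added; 0.5hr RT; d2-cAMP and anti-cAMP-cryptate added; 1hr RT; 665/615 nm read.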

Experiment [17] has the same target. Put plainly: Adrenergic beta2 receptor (ADRB2) small molecule agonists, cell-based qHTS assay (AID 1963593).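 Note: CHO cells stably overexpressing human ADRB2.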 The essentials: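 CHO cells stably over-expressing ADRB2 were plated overnight at 37C, then dosed with compounds plus a stimulation mix containing 100uM IBMX and 25uM Ro-20-1724 for 0.5hr at room temperature. cAMP was measured by HTRF competition, 1hr.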

The target in experiment [18] is D(2) dopamine receptor (Homo sapiens) (UniProt P14416). Put plainly: Dopamine D2 receptor (DRD2) small molecule agonists, cell-based qHTS assay (AID 1963594). Note: nearly all actives have a fitted effect of over 35% in size. The essentials:
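cAMP accumulation in DRD2-HEK293 cells measured by HTRF after 1 h detection; compounds added 10 min before NKH477 (200nM […]) forskolin-analogue stimulation, 30 min at room temperature, with Ro20-1724 present at 0.1 mM final.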

Experiment [19] has the same target. Briefly: Dopamine D2 receptor (DRD2) small molecule antagonists, cell-based qHTS assay (AID 1963595; active = well fitted inhibition curve with a large enough effect in the signal ratio in the repeat runs, with a control signal flat; the % refers to the signal ratio). The essentials:
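Readout: HTRF cAMP, cAMP-d2 competing with cellular cAMP for anti-cAMP cryptate, read after 1 h. Cells: DRD2-HEK293. Conditions: 0.1 mM Ro20-1724, 12 nM quinpirole, 200 nM NKH477, 30 min RT.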

Molecules are shown by their SMILES. Where “and” joins values, the source holds several entries; their conditions need not be identical. Identical values can stand only once. Inconclusive results are not listed. Some structures have more than one record in an assay (separate samples or runs), and their calls can disagree. Calls of active or inactive are those of the source. Unless noted, calls come from the whole dose curve.

D(2) dopamine receptor (Homo sapiens), sequence (P14416 whole entry, looked up): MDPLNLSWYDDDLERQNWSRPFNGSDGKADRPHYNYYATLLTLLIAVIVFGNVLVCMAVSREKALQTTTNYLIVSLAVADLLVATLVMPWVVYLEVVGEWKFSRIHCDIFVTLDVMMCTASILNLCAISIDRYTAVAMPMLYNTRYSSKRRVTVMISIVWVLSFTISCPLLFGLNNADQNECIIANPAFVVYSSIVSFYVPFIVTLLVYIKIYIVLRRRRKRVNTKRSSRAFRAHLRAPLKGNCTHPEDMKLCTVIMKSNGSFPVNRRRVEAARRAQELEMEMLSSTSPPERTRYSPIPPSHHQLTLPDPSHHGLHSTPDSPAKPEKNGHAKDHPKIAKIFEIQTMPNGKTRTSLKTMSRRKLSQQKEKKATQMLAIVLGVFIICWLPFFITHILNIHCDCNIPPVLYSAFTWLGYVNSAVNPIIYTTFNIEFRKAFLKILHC
Beta-2 adrenergic receptor (Homo sapiens), sequence (P07550 whole entry, looked up): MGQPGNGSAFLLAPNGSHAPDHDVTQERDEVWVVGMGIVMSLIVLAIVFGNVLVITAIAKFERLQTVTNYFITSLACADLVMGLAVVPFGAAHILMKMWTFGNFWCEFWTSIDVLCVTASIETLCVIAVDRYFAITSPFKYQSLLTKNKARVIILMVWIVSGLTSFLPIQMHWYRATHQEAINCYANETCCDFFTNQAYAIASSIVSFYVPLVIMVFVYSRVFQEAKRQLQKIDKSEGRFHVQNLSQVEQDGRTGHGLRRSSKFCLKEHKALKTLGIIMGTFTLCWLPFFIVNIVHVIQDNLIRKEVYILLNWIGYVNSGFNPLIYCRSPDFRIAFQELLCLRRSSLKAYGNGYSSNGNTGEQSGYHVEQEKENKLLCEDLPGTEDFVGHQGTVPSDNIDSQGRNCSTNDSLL
KiSS-1 receptor (Homo sapiens), sequence (Q969F8 whole entry, looked up): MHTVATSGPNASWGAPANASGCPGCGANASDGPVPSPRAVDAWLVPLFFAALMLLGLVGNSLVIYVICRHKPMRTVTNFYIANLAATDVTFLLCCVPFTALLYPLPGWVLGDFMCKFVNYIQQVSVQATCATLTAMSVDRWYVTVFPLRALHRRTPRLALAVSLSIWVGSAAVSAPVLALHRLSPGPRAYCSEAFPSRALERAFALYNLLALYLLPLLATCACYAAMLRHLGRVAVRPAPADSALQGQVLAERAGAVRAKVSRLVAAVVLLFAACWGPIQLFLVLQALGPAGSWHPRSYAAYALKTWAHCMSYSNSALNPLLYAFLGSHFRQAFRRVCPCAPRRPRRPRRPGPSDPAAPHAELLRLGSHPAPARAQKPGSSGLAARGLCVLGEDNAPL
5-hydroxytryptamine receptor 2A (Homo sapiens), sequence (P28223 whole entry, looked up): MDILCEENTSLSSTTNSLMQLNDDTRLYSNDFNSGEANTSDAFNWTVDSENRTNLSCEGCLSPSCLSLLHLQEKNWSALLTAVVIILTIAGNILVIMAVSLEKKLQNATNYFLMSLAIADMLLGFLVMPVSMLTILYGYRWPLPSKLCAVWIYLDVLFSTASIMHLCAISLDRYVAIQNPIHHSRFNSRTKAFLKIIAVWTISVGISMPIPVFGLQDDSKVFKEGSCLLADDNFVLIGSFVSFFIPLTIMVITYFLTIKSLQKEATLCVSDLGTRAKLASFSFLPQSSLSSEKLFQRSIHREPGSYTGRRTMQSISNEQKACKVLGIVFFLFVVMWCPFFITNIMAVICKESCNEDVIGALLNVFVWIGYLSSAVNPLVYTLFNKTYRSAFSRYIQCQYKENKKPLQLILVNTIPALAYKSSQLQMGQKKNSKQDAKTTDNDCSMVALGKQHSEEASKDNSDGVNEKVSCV

As to `OCc1ccc(Cl)cc1Cl`, the Potency entry in experiment [1], in experiment [2], in experiment [3], in [4], in [5] and in experiment [6] was “inactive” in each case. The Potency entry in experiment [7], in experiment [8], in experiment [9], in experiment [10], in experiment [11] and in [12] was “inactive” in each case. Moreover, the Potency result in experiment [13], in [14], in [15], in [16], in experiment [17] and in experiment [18] was “inactive” in each case. For the same compound, the Potency entry in [19] is “inactive”.
For the compound `C/C=C/c1ccc(O)c(OC)c1`, the Potency entry in experiment [1], in [2], in experiment [3], in [4], in [5] and in experiment [6] was “inactive” in each case. For the same compound, the Potency result in experiment [7], in experiment [8], in experiment [9], in experiment [10], in experiment [11] and in [14] was “inactive” each time. Moreover, the Potency result in experiment [15], in experiment [16], in experiment [17], in experiment [18] and in [19] was “inactive” in each case.
For the compound `O=C(/C=C/C=C/c1ccc2c(c1)OCO2)N1CCCCC1`, the Potency entry in [1], in experiment [3], in experiment [4], in experiment [5], in experiment [6] and in experiment [7] was “inactive” throughout. The Potency entry in [8], in [9], in experiment [10], in experiment [11], in experiment [13] and in experiment [14] was “inactive” in each case. Besides, the Potency entry in experiment [15], in [16], in experiment [18] and in [19] was “inactive” in each case. Also, the Potency entry in experiment [2] was “inactive and 2.73 µM (active)”; in experiment [12] it was 6.18 µM (active) and inactive.
As to `CCCCC1C(=O)N(c2ccccc2)N(c2ccccc2)C1=O`, the Potency result in [1], in experiment [2], in experiment [3], in experiment [4], in experiment [5] and in experiment [6] was “inactive” in each case. Further, the Potency result in [7], in experiment [8], in experiment [9], in experiment [10], in experiment [11] and in experiment [14] was “inactive” throughout. Also, the Potency result in experiment [15], in experiment [16], in experiment [17], in [18] and in [19] was “inactive” in each case.
As to `C=CCCCCCCCCC(=O)O`, the Potency result in [1], in experiment [2], in [3], in experiment [4], in experiment [5] and in experiment [6] was “inactive” in each case. Also, the Potency entry in [7], in experiment [8], in [9], in experiment [10], in experiment [11] and in experiment [13] was “inactive” each time. In addition, the Potency entry in [15], in [16], in experiment [17], in experiment [18] and in [19] was “inactive” in each case.
As for `CN(C)CCCN`, the Potency entry in [1], in experiment [2], in experiment [3], in experiment [4], in [5] and in [6] was “inactive” in each case. Also, the Potency entry in [7], in experiment [8], in experiment [9], in experiment [10], in experiment [11] and in experiment [12] was “inactive” throughout. Besides, the Potency entry in experiment [13], in [14], in experiment [15], in [16], in [17] and in experiment [18] was “inactive” throughout. For the same compound, the Potency result in [19] was “inactive”.
As for `C[C@@H](O)[C@H]1C(=O)N2C(C(=O)O)=C(S[C@@H]3CN[C@H](C(=O)N(C)C)C3)[C@H](C)[C@H]12`, the Potency result in [1], in [2], in experiment [3], in experiment [4], in [5] and in experiment [6] was “inactive” in each case. Moreover, the Potency result in experiment [7], in experiment [8], in experiment [9], in experiment [10], in experiment [11] and in experiment [14] was “inactive” each time. In addition, the Potency entry in experiment [15], in [16], in experiment [17], in [18] and in experiment [19] was “inactive” in each case.

The values are drawn from PubChem BioAssay (Tox21).
